PubChem BioAssay (NCI)
Compounds without any hit were thinned out: in the full panel of roughly 79,000, 15% have a hit. Values without a mark were called inactive. Active and inactive are the calls of the source. No stated cut-off is given here; in the data, active means growth inhibition above about 70%; inactive means the rest.

Test: NCI Yeast Anticancer Drug Screen. Data for the rad50 strain (AID 155);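 further: 0% = growth of vehicle-only cultures of the same strain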
Conditions: S. cerevisiae rad50 strain growth inhibition; at 50.0 µM; stronger effect = higher value
How it was run: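 Genetically altered yeast (DNA repair pathway); compound treatment; growth inhibition vs vehicle ctrl.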

SMILES	growth inhibition
CCCCCCCCCCC(=O)O	0.25%
O=S=NN(CC(Cl)c1ccccc1)CC(Cl)c1ccccc1 (configuration not stated)	10.1%
CCOP(=O)(OCC)C(O)C(C)C (configuration not stated)	3.5%
CCOP(=O)(O)C1CCCC(C)[N-]1.CCOP(=O)(O)C1CCCC(C)[N-]1.CCOP(=O)(O)C1CCCC(C)[N-]1.[Ti+3] (configuration not stated)	1.7%
[C-]#[O+].[C-]#[O+].[C-]#[O+].[C-]#[O+].[C-]#[O+].[CH3][Sn]([Cl])[c]1ccccc1.[Mn]	91.5% (active)
O=C1NC2C(=CC(O)C(O)C2O)c2cc3c(cc21)OCO3 (configuration not stated)	29.9%
Cc1ccc2c(c1)N(CCCl)c1c(ccc3ccccc13)S2	-6.55%
O=C(COc1ccc(Cl)cc1)Nc1ccc(Cl)cc1C(=O)c1ccccc1	-15.8%
NC(N)=Nc1nn[nH]n1	3.25%
NNC(=O)Nc1ccc([N+](=O)[O-])cc1[N+](=O)[O-]	63.8%
Brc1ccc(Oc2ccc(Br)cc2Br)c(Br)c1	13.9%
NS(=O)(=O)CC1CC[CH-]CC1.[Cl-].[Cl-].[Cl-].[Cl-].[Cl-].[Sb+5].c1ccncc1	11.3%
Nc1nc(N)c(N)c(N)n1	3.05%
[Cl][Hg][c]1cccs1	99.6% (active)
CCOP(=O)(NC(C)(C)C)OCC	-15.1%
[CH3][Sb]([CH3])([CH3])([I])[I]	20.4%
CCOC(OCC)c1ccc(C(F)(F)F)cc1.[C-]#[O+].[C-]#[O+].[C-]#[O+].[Cr]	14.2%
